Reference: PubChem BioAssay
Values joined by “and” are separate entries in the source; they are usually repeats but may differ in a detail not shown here. Equal values may be shown once. Active and inactive are the calls of the source.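 The calls were made as follows, unless noted: active = thallium flux through the channel raised or lowered by more than 3 SD from vehicle-only wells, actives on both sides; inactive = the rest.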

Experiments:
[1] = P. berghei load reduction in hepatocytes – cell-based, HepG2, luciferase luminescence, HepG2 viability, primary screen (AID 624349; in the data active = parasite load remaining mostly below about 12%, no sharp cut-off; inactive = mostly above about 10%;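 also: 100% = mean of DMSO negative control wells on the same plate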); conditions: P. berghei liver stage in HepG2, luciferase luminescence, concentration not given here; parasite load remaining: stronger effect = lower value; viability: measured here: HepG2 viability without parasites
[2] = signal quenchers or enhancers, Cy5 substrate/SSB – biochemical, NIH Clinical Collection, E. coli SSB, artefact control for HCV NS3 helicase inhibitor project (AID 743268; call rule not given here); conditions: Cy5-oligo bound E. coli SSB, fluorescence interference
[3] = tested on: Hepatitis C virus NS3 helicase; test: blockers of NS3h binding to DNA – biochemical, fluorescence polarization, NIH Clinical Collection, primary screen (AID 743270; call rule not given here); conditions: NS3 helicase binding to Cy5-dT15 DNA, stronger effect = higher value, concentration not given here
[4] = biological target: Single-stranded DNA-binding protein (Escherichia coli (strain K12)) (UniProt P0AGE0); test: SSB-ssDNA binding inhibitors – biochemical, fluorescence polarization, NIH Clinical Collection, counter-screen for HCV NS3 helicase inhibitor project (AID 743271; in the data active = inhibition above about 28%); conditions: E. coli SSB-DNA binding, stronger effect = higher value, concentration not given here
[5] = compounds distorting NS3 helicase fluorescence signal – biochemical, NIH Clinical Collection, artefact control for HCV NS3 helicase inhibitor project (AID 743272; call rule not given here;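 also: HCV NS3 helicase with a Cy5 labelled single stranded DNA probe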); conditions: fluorescence interference counterscreen, HCV NS3 helicase assay; stronger effect = lower value
[6] = tested on: Neuropilin-2 / VEGF-C interaction (human); test: small molecules blocking Neuropilin-2/VEGF-C interaction – biochemical, microplate binding format, z-score (AID 743281; call rule not given here); conditions: microplate NRP2/VEGF-C binding assay; stronger effect = lower value
[7] = modulation of C. elegans fzo-1 (AID 1259413; call rule not given here;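 also: fzo-1 mutant C. elegans worms in liquid wells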); conditions: C. elegans fzo-1 modulator screen, mean read-out; stronger effect = higher value
[8] = viability loss with induced miR-34 in A549 – imaging, A549 dox-inducible miR-34, nuclei and caspase counts, primary screen (AID 1347080;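 active = compounds whose cell count with miR-34 switched on is under 0.7 times the count with it off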); conditions: A549 miR-34 inducible, Hoechst nuclei count, 48 h
[9] = MELAS cybrid and Rieske KO viability enhancers – cell-based, MELAS cybrids, Rieske KO mouse fibroblasts, CellTiter-Glo, primary screen (AID 1508586;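 active = mean z-score across replicates of 1.96 or higher in either the MELAS or the Rieske mutant cell line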;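 also: z relative to plate mean and SD of compound and empty wells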); conditions: low glucose
[10] = galactose survival enhancers in mitochondrial complex I cybrids – cell-based, galactose medium, ATP luminescence, primary screen (AID 1645843;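 active = z-score of at least 1.8 in each of two replicates, scored against plate mean and spread of sample wells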;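 also: positive z means more ATP and so rescue of galactose-driven cybrid death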); conditions: complex I mutant cybrid cells, 72 h, stronger effect = higher value
[11] = tested on: F380Y; test: BK channel mutant inhibitors and activators – cell-based, U2OS BacMam, thallium flux, beta subunits, selectivity assay, profiling panel (AID 1259406); conditions: U2OS BacMam BK variants, at 30 µM;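 also: initial slope of Thallos dye fluorescence rise after thallium is added; log ratio against the mean of 0.3% DMSO vehicle wells on the same plate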
[12] = tested on: F380Y/beta1; test: as above; conditions: U2OS BacMam BK variants, at 30 µM
[13] = tested on: F380Y/beta2Delta; test: as above; conditions: U2OS BacMam BK variants, at 30 µM
[14] = tested on: F380Y/beta4; test: as above; conditions: U2OS BacMam BK variants, at 30 µM
[15] = biological target: Calcium-activated potassium channel subunit alpha-1 (Homo sapiens) + Leucine-rich repeat-containing protein 26 (Homo sapiens) (UniProt Q12791+Q2I0M4); test: as above; conditions: U2OS BacMam BK variants, F380Y/Slo1WT/gamma1, at 30 µM
Sequence of Calcium-activated potassium channel subunit alpha-1 (Homo sapiens) + Leucine-rich repeat-containing protein 26 (Homo sapiens) (Q2I0M4 whole entry, looked up, one chain of several): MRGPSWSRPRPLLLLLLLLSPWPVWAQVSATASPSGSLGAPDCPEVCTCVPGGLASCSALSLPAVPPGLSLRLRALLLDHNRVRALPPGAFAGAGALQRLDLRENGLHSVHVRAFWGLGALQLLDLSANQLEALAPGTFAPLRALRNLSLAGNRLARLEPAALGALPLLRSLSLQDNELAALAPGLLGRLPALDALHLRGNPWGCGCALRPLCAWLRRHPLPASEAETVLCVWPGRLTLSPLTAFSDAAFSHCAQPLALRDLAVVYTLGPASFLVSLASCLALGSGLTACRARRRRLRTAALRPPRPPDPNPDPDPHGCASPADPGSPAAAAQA

[16] = tested on: R275C; test: as above; conditions: U2OS BacMam BK variants, at 30 µM
[17] = tested on: R275C/beta1; test: as above; conditions: U2OS BacMam BK variants, at 30 µM
[18] = tested on: R275C/beta2Delta; test: as above; conditions: U2OS BacMam BK variants, at 30 µM
[19] = tested on: R275C/beta4; test: as above; conditions: U2OS BacMam BK variants, at 30 µM
[20] = tested on: R275C/Slo1WT/beta2; test: as above; conditions: U2OS BacMam BK variants, at 30 µM
[21] = stronger effect = lower value, cell number ratio, induced over uninduced
[22] = measured here: relative caspase fold change +Dox/-Dox
[23] = measured here: total cells with miR-34 induction, stronger effect = lower value
[24] = measured here: total cells without miR-34 induction
[25] = MELAS cybrid survival, CellTiter-Glo 48 h, stronger effect = higher value
[26] = Rieske KO mouse fibroblast survival, CellTiter-Glo 72 h

C=CCc1ccc(O)c(-c2ccc(O)c(CC=C)c2)c1
1.37 and 0.714: fold change [8, 22]
inactive: parasite load remaining [1] 18.8% | fluorescence ratio [2] 0.94 | inhibition [3] 5.94% | inhibition [4] 5.29% | fluorescence ratio [5] 0.94 | z-score [6] -0.759 | mean signal [7] 216 | fold change [8, 21] 0.989 and 0.916 | z-score [9, 25] -0.24 | z-score [10] -1.87 | log fold change Tl+ flux [16] 0.0538
8192 and 9270: cell count [8, 23]
8280 and 10100: cell count [8, 24]
70.3%: viability [1]
0.74: z-score [9, 26]
active: log fold change Tl+ flux [11] 0.306 | log fold change Tl+ flux [12] 0.643 | log fold change Tl+ flux [13] 0.34 | log fold change Tl+ flux [14] 0.501 | log fold change Tl+ flux [15] 0.418 | log fold change Tl+ flux [17] 0.387 | log fold change Tl+ flux [18] 0.524 | log fold change Tl+ flux [19] 0.697 | log fold change Tl+ flux [20] 0.149

NC(Cc1cc(I)c(Oc2ccc(O)c(I)c2)c(I)c1)C(=O)O (stereo not drawn)
9780 and 7770: cell count [8, 23]
inactive: parasite load remaining [1] 39.9% | fluorescence ratio [2] 0.99 | inhibition [3] -1.36% | inhibition [4] 1.81% | fluorescence ratio [5] 0.92 | mean signal [7] 230 | fold change [8, 21] 0.986 and 0.874 | z-score [9, 25] -0.101 | z-score [10] -1.5 | log fold change Tl+ flux [11] 0.0253 | log fold change Tl+ flux [12] 0.112 | log fold change Tl+ flux [13] 0.058 | log fold change Tl+ flux [15] 0.0742 | log fold change Tl+ flux [16] 0.047 | log fold change Tl+ flux [17] 0.0451
1.58 and 0.636: fold change [8, 22]
106%: viability [1]
9910 and 8890: cell count [8, 24]
active: log fold change Tl+ flux [14] 0.107 | log fold change Tl+ flux [18] 0.136 | log fold change Tl+ flux [19] 0.254 | log fold change Tl+ flux [20] -0.125
0.0136: z-score [9, 26]

NC(=O)c1ncn(C2OC(CO)C(O)C2O)n1 (stereo not drawn)
0.486: z-score [9, 26]
9950 and 8880: cell count [8, 23]
151%: viability [1]
10100 and 9640: cell count [8, 24]
1.64 and 0.871: fold change [8, 22]
inactive: parasite load remaining [1] 36.7% | fluorescence ratio [2] 1.01 | inhibition [3] 1.36% | inhibition [4] 5.62% | fluorescence ratio [5] 1.05 | mean signal [7] 278 | fold change [8, 21] 0.987 and 0.921 | z-score [9, 25] -0.322 | z-score [10] 1.69 | log fold change Tl+ flux [11] -0.0109 | log fold change Tl+ flux [12] -0.00666 | log fold change Tl+ flux [13] -0.00987 | log fold change Tl+ flux [14] 0.00318 | log fold change Tl+ flux [15] -0.0406 | log fold change Tl+ flux [16] 0.0183 | log fold change Tl+ flux [17] -0.000638 | log fold change Tl+ flux [18] -0.0258 | log fold change Tl+ flux [19] -0.0315 | log fold change Tl+ flux [20] 0.0198

CN(C)C1C(=O)C(C(N)=O)=C(O)C2(O)C(=O)C3=C(O)c4c(O)ccc(Cl)c4C(O)C3CC12 (stereo not drawn)
5650: cell count [8, 24]
inactive: parasite load remaining [1] 84.6% | fluorescence ratio [2] 1.05 | inhibition [3] -11.4% | inhibition [4] -1.24% | fluorescence ratio [5] 0.84 | mean signal [7] 261 | fold change [8, 21] 0.964 | z-score [10] -1.45 | log fold change Tl+ flux [11] -0.0288 | log fold change Tl+ flux [12] -0.00371 | log fold change Tl+ flux [13] -0.0136 | log fold change Tl+ flux [14] 0.00837 | log fold change Tl+ flux [15] 0.0307 | log fold change Tl+ flux [16] -0.0571 | log fold change Tl+ flux [17] -0.0108 | log fold change Tl+ flux [19] -0.101 | log fold change Tl+ flux [20] -0.0217
active: log fold change Tl+ flux [18] -0.203
103%: viability [1]
1.22: fold change [8, 22]
5440: cell count [8, 23]

CCC(C)n1ncn(-c2ccc(N3CCN(c4ccc(OCC5COC(Cn6cncn6)(c6ccc(Cl)cc6Cl)O5)cc4)CC3)cc2)c1=O (stereo not drawn)
7130 and 11200: cell count [8, 24]
5650 and 9680: cell count [8, 23]
inactive: parasite load remaining [1] 26.8% and 13.6% | fluorescence ratio [2] 0.99 | inhibition [3] 2.77% | inhibition [4] -1.64% | fluorescence ratio [5] 1 | z-score [6] 0.805 | mean signal [7] 270 | fold change [8, 21] 0.793 and 0.866 | z-score [9, 25] -0.416 and -0.441 | z-score [10] -1.48 and 0.09 | log fold change Tl+ flux [11] 0.0299 | log fold change Tl+ flux [12] 0.0346 | log fold change Tl+ flux [13] -0.00576 | log fold change Tl+ flux [14] 0.0111 | log fold change Tl+ flux [15] 0.0139 | log fold change Tl+ flux [16] -0.015 | log fold change Tl+ flux [17] 0.0149 | log fold change Tl+ flux [18] 0.0172 | log fold change Tl+ flux [19] -0.00424 | log fold change Tl+ flux [20] 0.0617
0.947 and 1.02: z-score [9, 26]
1.39 and 1.62: fold change [8, 22]
59.8% and 65%: viability [1]

CC(C)c1ccc2c(c1)c(SC(C)(C)C)c(CC(C)(C)C(=O)O)n2Cc1ccc(Cl)cc1
67.1%: viability [1]
inactive: parasite load remaining [1] 36.1% | fluorescence ratio [2] 0.95 | inhibition [3] 7.52% | inhibition [4] 1.44% | fluorescence ratio [5] 0.96 | z-score [6] -2.97 | mean signal [7] 225 | fold change [8, 21] 1.09 and 1 and 0.966 | z-score [10] -1.26 and -1.88 | log fold change Tl+ flux [11] -0.0174 | log fold change Tl+ flux [12] 0.00246 | log fold change Tl+ flux [13] 0.0246 | log fold change Tl+ flux [14] -0.0142 | log fold change Tl+ flux [15] 0.00963 | log fold change Tl+ flux [16] 0.00647 | log fold change Tl+ flux [17] 0.0168 | log fold change Tl+ flux [18] 0.0237 | log fold change Tl+ flux [19] -0.00771 | log fold change Tl+ flux [20] 0.027
2540 and 2670 and 5520: cell count [8, 23]
2340 and 2670 and 5710: cell count [8, 24]
0.262 and 1.3 and 1.57: fold change [8, 22]
